Structures are written as SMILES. Inconclusive results are not listed. Active and inactive are the calls of the source. Unless noted, the call rests on the fitted dose curve; in most records, active means well fitted curve in the direction sought with a large enough effect; inconclusive means small, poorly fitted or top-dose-only effect, or another doubt; inactive means no such curve, though single readings can be large; an effect the other way counts as inactive or inconclusive.

Experiment [1] has as its target Rap guanine nucleotide exchange factor 4 (Homo sapiens) (UniProt Q8WZA2). As to the kind of experiment: Confirmatory qHTS for antagonist of cAMP-regulated guanine nucleotide exchange factor 4 (EPAC2) (AID 1645885). Further: potency means the concentration at half of the fitted maximal effect; nearly all actives have a fitted effect of over 25% in size. The conditions noted are these: EPAC2 Rap1B-BODIPY-GDP exchange fluorescence, biochemical; series mostly up to 114 µM. (qHTS replaces the single test concentration by a dilution series.)

The target of experiment [2] is Cytochrome P450 2C9 (Homo sapiens) (UniProt P11712). As to the kind of experiment: qHTS Assay for Inhibitors and Substrates of Cytochrome P450 2C9 (AID 883). Further: nearly all actives have a fitted effect of over 60% in size. Further: potency means the concentration at half of the fitted maximal effect. On activity change, negative = inhibition: on the % scale 0 is the no-effect control and ±100 the full control effect. To be noted: recombinant CYP2C9, luciferin-H luminescence, 60 min; series mostly up to 57.1 µM. The procedure, abridged:
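Human CYP2C9 (10nM) with Luciferin-H at 100uM (its KM) in 25mM KPO4; compound preincubated 10 min at 37C, then NADPH regeneration for 60 min at 37C. Luciferin read by luminescence after detection reagent; normalized to 57uM sulphaphenazole as full inhibition.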

Experiment [3] is described as follows: Confirmation and Secondary Assay for Modulators of Hemoglobin Beta Chain Splicing at IVS2 654 locus (AID 910).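 Further: HeLa cells stably carrying EGFP split by mutant beta-globin IVS2-654 intron; % of control where 0% means no effect.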 The conditions noted are these: HeLa EGFP-654 splicing reporter, GFP fluorescence, 48 h; series mostly up to 38.3 µM. The procedure, abridged: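 HeLa cells stably expressing EGFP interrupted by β-globin IVS2-654 intron, seeded overnight in Opti-MEM/2% FCS, then treated 2 days at 37 °C. Restored splicing read as total peak GFP intensity per well by laser scanning cytometry (488 nm excitation, 500–520 nm emission); 500 nM antisense PNA as control.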

The nature of experiment [4]: Confirmation and Secondary Assay for Modulators of Hemoglobin Beta Chain Splicing at IVS2 705 locus (AID 930).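 Further: HeLa cells stably expressing the EGFP-705 splicing reporter; % of control where 0% means no effect.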 To be noted: HeLa EGFP-705 splicing reporter, GFP fluorescence, 48 h; series mostly up to 38.3 µM. The procedure, abridged: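 Splice-correction reporter: EGFP cDNA split by beta-globin intron 2 bearing the 705 mutation, stably in HeLa. Compound incubation 2 days, 37C; fluorescent objects 5-250 µm summed per well.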

In experiment [5] the target is DNA dC->dU-editing enzyme APOBEC-3G (Homo sapiens) (UniProt Q9HC16). In words: qHTS for inhibitors of Vif-A3G interactions: Validation (AID 588379). Further: 0% is about no effect. To be noted: Vif-A3G protein interaction assay; series mostly up to 46.1 µM. The procedure, abridged:
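Yellow fluorescence (Ex 488, Em 500-530) of Vif-coexpressing HeLa A3G-eYFP cells, scanned by Acumen cytometer, reports blocked A3G degradation. Cells plated at 700/well overnight at 37 deg C before compound addition, then a further overnight compound incubation at 37 deg C.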

Experiment [6] in a line: NCATS anti-infectives library activity on HEK293 viability as a counter-qHTS vs the C. elegans viability qHTS (AID 1745854). Further: on the % scale 0 is the no-effect control and ±100 the full control effect. The conditions noted are these: HEK293 viability counter-screen; series mostly up to 41.8 µM. The procedure, abridged: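 CellTiter-Glo luminescence, read on a CCD imager, scored viability of HEK293 cells after 24 hr compound exposure at 37C. Library tested in several concentrations, 1:5 steps, up to 41.7 uM; digitonin served as control.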

The nature of experiment [7]: NCATS anti-infectives library activity on the primary C. elegans qHTS viability assay (AID 1745855; calls by dose curve; further: potency means the concentration at half of the fitted maximal effect). To be noted: C. elegans worm area imaging, day 7. The procedure, abridged:
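Titration-based screen in worms: eggs hatched overnight in M9, L1 larvae fed TOP10 capsules in S medium with compound, incubated 21 °C for 7 days; fluorescent objects gated by size and intensity at days 0, 3 and 7.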

The target of experiment [8] is Catechol O-methyltransferase (Homo sapiens) (UniProt P21964). As to the kind of experiment: Confirmatory Screen for Target Class Profiling of Small Molecule Inhibitors of Methyltransferases (AID 1745852). On activity change, negative = inhibition: on the % scale 0 is the no-effect control and ±100 the full control effect. The conditions noted are these: MTase-Glo luminescence, SAH detection, recombinant enzyme; measured here: COMT max response; stronger effect = lower value.
Experiment [9] concerns the target Guanidinoacetate N-methyltransferase (Homo sapiens) (UniProt Q14353). The experiment is described as above. To be noted: MTase-Glo luminescence, SAH detection, recombinant enzyme; at 57.3 µM (top of the series).
Experiment [10] has as its target Nicotinamide N-methyltransferase (Homo sapiens) (UniProt P40261). The experiment is described as above. To be noted: MTase-Glo luminescence, SAH detection, recombinant enzyme; measured here: NNMT max response; stronger effect = lower value.
Experiment [11] has as its target Phenylethanolamine N-methyltransferase (Homo sapiens) (UniProt P11086). The experiment is described as above. The conditions noted are these: MTase-Glo luminescence, SAH detection, recombinant enzyme; measured here: PNMT max response; stronger effect = lower value.
The nature of experiment [12]: qHTS Assay for Identification of Small Molecule Agonists for Hypoxia Response Element Signaling Pathway (AID 914; active means well fitted activation curve with a large enough effect in the signal ratio, with a control signal flat, not every such curve was filed as active; the % refers to the signal ratio; further: potency means the concentration at half of the fitted maximal effect; on activation: % of control where 0% means no effect). To be noted: ME-180 (cervical carcinoma) HRE-bla reporter, beta-lactamase ratio, CoCl2, 17 h; activation: stronger effect = higher value. The procedure, abridged:
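Cells were plated overnight, pin-dosed with compound in a titration series, co-stimulated with EC50 CoCl2 and incubated 17 hours at 37 degrees Celsius. CCF4 substrate was then loaded, and AC50 values came from the 460nm/530nm ratio.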

Chain of Rap guanine nucleotide exchange factor 4 (Homo sapiens) (Q8WZA2 whole entry, looked up): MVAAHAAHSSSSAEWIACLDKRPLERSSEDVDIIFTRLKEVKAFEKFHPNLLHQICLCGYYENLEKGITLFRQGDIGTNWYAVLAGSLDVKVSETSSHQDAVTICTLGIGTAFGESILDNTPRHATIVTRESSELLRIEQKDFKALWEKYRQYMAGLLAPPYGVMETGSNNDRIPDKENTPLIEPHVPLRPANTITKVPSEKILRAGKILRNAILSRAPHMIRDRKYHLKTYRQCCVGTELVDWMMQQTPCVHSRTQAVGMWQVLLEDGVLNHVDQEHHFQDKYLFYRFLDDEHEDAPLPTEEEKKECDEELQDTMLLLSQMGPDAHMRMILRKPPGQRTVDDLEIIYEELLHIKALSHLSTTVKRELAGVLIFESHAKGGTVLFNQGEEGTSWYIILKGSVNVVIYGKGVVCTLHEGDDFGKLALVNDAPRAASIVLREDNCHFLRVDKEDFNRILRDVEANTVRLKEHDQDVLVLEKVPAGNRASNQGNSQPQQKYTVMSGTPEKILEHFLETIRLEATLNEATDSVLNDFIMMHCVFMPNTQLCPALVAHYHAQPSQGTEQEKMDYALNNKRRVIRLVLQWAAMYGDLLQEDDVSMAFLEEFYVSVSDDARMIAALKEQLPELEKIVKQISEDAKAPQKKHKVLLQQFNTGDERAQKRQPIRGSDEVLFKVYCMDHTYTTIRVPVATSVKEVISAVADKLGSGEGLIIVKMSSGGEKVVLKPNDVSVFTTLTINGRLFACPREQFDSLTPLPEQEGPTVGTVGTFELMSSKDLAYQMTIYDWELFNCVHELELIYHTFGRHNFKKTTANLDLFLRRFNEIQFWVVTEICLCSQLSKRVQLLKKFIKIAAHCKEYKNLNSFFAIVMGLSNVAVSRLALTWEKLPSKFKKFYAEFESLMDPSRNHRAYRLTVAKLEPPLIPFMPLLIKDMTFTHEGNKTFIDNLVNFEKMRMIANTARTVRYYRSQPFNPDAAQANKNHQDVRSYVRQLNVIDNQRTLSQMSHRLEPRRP
Chain of Cytochrome P450 2C9 (Homo sapiens) (P11712 whole entry, looked up): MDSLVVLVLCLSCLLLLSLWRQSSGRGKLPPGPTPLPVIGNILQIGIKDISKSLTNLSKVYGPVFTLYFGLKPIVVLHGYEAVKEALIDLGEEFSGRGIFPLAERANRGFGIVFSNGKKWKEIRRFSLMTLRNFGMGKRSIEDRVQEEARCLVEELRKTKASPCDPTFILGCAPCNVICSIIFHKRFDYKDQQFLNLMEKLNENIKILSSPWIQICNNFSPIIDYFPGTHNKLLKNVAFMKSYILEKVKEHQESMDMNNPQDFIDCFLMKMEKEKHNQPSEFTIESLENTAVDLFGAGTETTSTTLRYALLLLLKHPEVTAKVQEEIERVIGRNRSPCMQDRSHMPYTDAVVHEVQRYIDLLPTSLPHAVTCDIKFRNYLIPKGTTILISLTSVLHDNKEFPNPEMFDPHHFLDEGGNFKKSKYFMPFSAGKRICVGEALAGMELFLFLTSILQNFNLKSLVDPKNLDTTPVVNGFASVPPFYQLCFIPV
Chain of DNA dC->dU-editing enzyme APOBEC-3G (Homo sapiens) (Q9HC16 whole entry, looked up): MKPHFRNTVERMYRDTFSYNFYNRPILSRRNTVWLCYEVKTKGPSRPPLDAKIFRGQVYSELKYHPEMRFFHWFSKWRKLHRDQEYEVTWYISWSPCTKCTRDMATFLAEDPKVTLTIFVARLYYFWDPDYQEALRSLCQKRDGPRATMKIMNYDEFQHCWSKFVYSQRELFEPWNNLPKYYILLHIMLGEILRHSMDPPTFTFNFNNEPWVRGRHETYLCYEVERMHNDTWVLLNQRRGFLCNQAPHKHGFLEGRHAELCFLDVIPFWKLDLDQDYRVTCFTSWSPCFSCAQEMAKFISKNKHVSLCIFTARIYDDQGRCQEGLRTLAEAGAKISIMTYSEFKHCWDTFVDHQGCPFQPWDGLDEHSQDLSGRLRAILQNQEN
Chain of Phenylethanolamine N-methyltransferase (Homo sapiens) (P11086 whole entry, looked up): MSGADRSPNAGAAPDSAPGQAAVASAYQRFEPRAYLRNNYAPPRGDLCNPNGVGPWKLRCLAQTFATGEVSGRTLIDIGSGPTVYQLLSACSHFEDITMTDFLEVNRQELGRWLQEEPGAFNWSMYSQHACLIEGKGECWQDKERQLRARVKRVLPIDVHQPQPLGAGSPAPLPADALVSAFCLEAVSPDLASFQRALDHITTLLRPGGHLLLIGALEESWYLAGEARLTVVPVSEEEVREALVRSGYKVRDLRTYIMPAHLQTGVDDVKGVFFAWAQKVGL
Chain of Catechol O-methyltransferase (Homo sapiens) (P21964 whole entry, looked up): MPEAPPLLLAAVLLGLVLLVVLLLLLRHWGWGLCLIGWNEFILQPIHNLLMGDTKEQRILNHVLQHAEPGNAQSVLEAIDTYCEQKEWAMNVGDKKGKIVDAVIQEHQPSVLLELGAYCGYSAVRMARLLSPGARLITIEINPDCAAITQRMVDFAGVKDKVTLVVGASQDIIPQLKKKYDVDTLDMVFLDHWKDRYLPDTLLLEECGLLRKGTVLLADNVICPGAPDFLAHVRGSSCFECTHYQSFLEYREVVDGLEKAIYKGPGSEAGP
Chain of Nicotinamide N-methyltransferase (Homo sapiens) (P40261 whole entry, looked up): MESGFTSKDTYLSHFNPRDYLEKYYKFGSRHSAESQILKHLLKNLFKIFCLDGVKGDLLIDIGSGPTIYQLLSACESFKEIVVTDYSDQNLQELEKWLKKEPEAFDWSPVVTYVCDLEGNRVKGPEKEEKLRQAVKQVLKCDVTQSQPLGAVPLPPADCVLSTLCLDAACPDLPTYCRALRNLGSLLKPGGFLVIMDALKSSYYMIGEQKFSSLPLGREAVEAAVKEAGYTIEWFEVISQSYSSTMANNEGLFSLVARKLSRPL

For `COc1ccc(C(=O)N2CCC3(CCN(Cc4cc(C(F)(F)F)cc(C(F)(F)F)c4)CC3)CC2)cc1`, the Potency in experiment [1] is 35 µM (active).

For the molecule `COc1cccc(Cn2c(=O)c(-c3ccc(Cl)cc3)nc3cnc(N4CCNCC4)nc32)c1`, in experiment [1], the Potency was 39.3 µM (active).

In the case of `COc1c(O)cc2oc3cc(O)c(CC=C(C)C)c(O)c3c(=O)c2c1CC=C(C)C`, the Potency is 5.01 µM (active) in [2] and 6.48 µM (active) in experiment [7]. Also, the Potency entry in experiment [3] was “inactive”. The outcome in experiment [4], in experiment [5] and in experiment [6] was “inactive” each time. As to `COc1ccc(C(=O)N2CCC[C@@]3(CCN(Cc4cc(C(F)(F)F)cc(C(F)(F)F)c4)C3)C2)cc1`, the Potency in [1] was 55.5 µM (active). Consider `O=C(CCCCCN1C(=O)c2cccc3cccc(c23)C1=O)NO`, for which the activity in experiment [8] is 0.323%; in experiment [10], -12.3%; in [11] it was -6.54%. Besides, the activity change, negative = inhibition in experiment [9] is 0.722%. Take `O=c1c(-c2cc(F)cc(F)c2)nc2cncnc2n1C1CC1`: in experiment [2], the Potency entry is “inactive”.

Regarding `COc1ccc(CNc2ccnc(-c3cccc(C#N)c3)n2)c(OC)c1`, in experiment [12], the activation was -5.53% (inactive). For the molecule `COc1cccc(-c2nccc(NCc3cccs3)n2)c1`, the Potency in experiment [1] was 62.2 µM (active). Regarding `O=c1c(-c2ccccc2)nc2cnc(Oc3cccc(Cl)c3)nc2n1C1CC1`, the Potency in experiment [2] was 0.251 µM (active).

As for `Cc1c(CC(C)(C)C(=O)O)n(Cc2ccc(Cl)cc2)c2ccc(F)cc12`, the outcome in [5] is “inactive”. In addition, the Potency in experiment [1] is 27.8 µM (active). With `Cc1cnc(CNc2cc(-c3ccccc3C(F)(F)F)ncn2)cn1`, the activation in experiment [12] was 4.59% (inactive). Take `COc1ccccc1CCn1c(=O)c(-c2cccc(Cl)c2)nc2cncnc21`: in experiment [12], the activation is -1.79% (inactive). Turning to `COc1ccc(Oc2ncc3ncc(=O)n(C4CC4)c3n2)cc1`, in [12], the activation is -9.06% (inactive). Still for that read-out and setting: under `COc1ccc(-n2c(=O)c(-c3ccccc3)nc3cnc(N4CCOCC4)nc32)cc1` stands -1.88% (inactive); under `Cc1ccccc1-c1ccc2ncnc(NCc3cccs3)c2c1`, 2.83% (inactive). On to `O=c1c(-c2cccc(F)c2)nc2cncnc2n1Cc1ccccc1Cl`, for which the Potency in experiment [2] was 7.94 µM (active). Still for that read-out and setting: to `CS(=O)(=O)Nc1cccc(-c2cncnc2NCc2ccccc2)c1` belongs 0.398 µM (active).

In the case of `O=c1c(-c2cccc(Cl)c2)nc2cncnc2n1Cc1ccccc1`, the Potency in [2] was 1.26 µM (active). `Cn1c(=O)c(-c2ccc(F)cc2)nc2cnc(N3CCOCC3)nc21`: the Potency in [12] is 2.51 µM (active).

Source of the values: PubChem BioAssay (NCATS).
